Shown are actives, neighbours in structure and some others; about 1.5% of the full set was active somewhere.
MazEF act: activators of E. coli MazEF toxin-antitoxin RNase, primary screen, biochemical, fluorescence, uHTS; Endoribonuclease toxin MazF (Escherichia coli (strain K12)), P0AE70; FAM/BHQ RNA-DNA oligo cleavage fluorescence, 5 h; activation, % at 20 µM; hit rate 0.32% among 350,000; in the data active means activation above about 50%
Mtb hypoxia inh: PubChem AID 1159583 | M. tuberculosis hypoxia-regulated fluorescent reporter, fluorescence | fluorescence inhibition, % (test concentration not listed) | hit rate 0.1% among 300,000; in the data active means fluorescence inhibition mostly above about 23%, no sharp cut-off; inactive means mostly below about 17%
PrPC TRFRET: inhibitors of human cell surface prion protein PrPC, primary screen, cell-based, TR-FRET | AID 720596, 2013 | TR-FRET read-out | hit rate 0.43% among 370,000 | inhibition, % at 13.8 µM; in the data active means inhibition above about 24%; further: 0% = median of the test wells and 100% = reference compound wells
3CLpro inhibitor: SARS-CoV 3CLpro protease inhibitors, primary screen, biochemical, quenched FRET; Replicase polyprotein 1ab (Severe acute respiratory syndrome coronavirus), P0C6X7; recombinant SARS-CoV 3CLpro, quenched FRET peptide cleavage; inhibition, % at 6 µM; hit rate 0.14% among 290,000; AID 1706, 2009; in the data active means inhibition above about 12%
PrP UTR inh: inhibition of PrP 5' UTR reporter expression | hit rate 0.35% among 340,000 | cell-based PrP 5' UTR mRNA reporter, plate reader | inhibition, % (concentration not given with the values); in the data active means inhibition above about 52%; further: 0 = median of the neutral control wells
DUSP3 inh: VHR1 phosphatase inhibitors, primary screen, biochemical, absorbance, uHTS | recombinant VHR phosphatase, pNPP absorbance | inhibition, % at 13.3 µM | hit rate 0.52% among 290,000; in the data active means inhibition above about 50%
PrPC TRFRET cf: confirmation of inhibitors of cell surface human prion protein, confirmation, cell-based, TR-FRET. shares compounds with PrPC TRFRET. cell surface PrPC level. inhibition, % at 13.8 µM. hit rate 65% among 1,500. AID 743200, 2013; in the data active means inhibition above about 25%
LD9 tox: cytotoxicity in LD9 cells, cytotoxicity control for cell surface PrPc inhibitor project, cell-based, luminescence, high throughput; luminescence viability; hit rate 29% among 1,500; shares compounds with PrPC TRFRET; inhibition, % at 13.8 µM; in the data active means inhibition above about 9.5%
* hit, by the source's call.

Screening N#CC1=C(N)OC2=C(CN(Cc3ccccc3)C/C2=C\c2cccnc2)C1c1cccnc1 (stereo unspecified) returned MazEF act 7, PrPC TRFRET -11, 3CLpro inhibitor 2, PrP UTR inh -26 and DUSP3 inh -7.
Screening Cc1nc2ccc(Br)cc2c(-c2ccccc2)c1C(=O)O returned MazEF act 3, PrPC TRFRET 62*, 3CLpro inhibitor 0, PrP UTR inh -53, DUSP3 inh 7, PrPC TRFRET cf 82* and LD9 tox 1.
Screening O=C(COC(=O)CSc1cccc2cccc(Cl)c12)Nc1ncc(C(F)(F)F)cc1Cl returned MazEF act 1, Mtb hypoxia inh -6, PrPC TRFRET 31*, 3CLpro inhibitor 1, PrP UTR inh -16, DUSP3 inh -22, PrPC TRFRET cf 39* and LD9 tox 1.
For CNc1ccccc1C(=O)OC(C)C(=O)Nc1ccc(Cl)cn1 (stereo unspecified) the results were MazEF act 1, Mtb hypoxia inh -5, PrPC TRFRET 25*, 3CLpro inhibitor 1, PrP UTR inh -6, DUSP3 inh 19, PrPC TRFRET cf 38* and LD9 tox 0.
Screening CC(C)(C)c1ccc(NC(=O)COc2ccc(-n3ccnc3)cc2)cc1 returned MazEF act 7, PrPC TRFRET 28*, 3CLpro inhibitor -2, PrP UTR inh 16, DUSP3 inh 21, PrPC TRFRET cf 21 and LD9 tox 12*.
For Clc1ccc(-c2nc3ccc(Br)cn3c2Cc2cccc(Cl)c2)cc1 the results were PrPC TRFRET 30*, PrPC TRFRET cf 53* and LD9 tox -4.
`Cc1ncc(CO)c(/C=N/NC(=O)c2cc3c(s2)CCCC3)c1O` gave MazEF act -12, PrPC TRFRET 40*, 3CLpro inhibitor 1, PrP UTR inh 13, DUSP3 inh 5, PrPC TRFRET cf 23 and LD9 tox 15*.
Screening Cc1cc(OCc2ccccc2)ccc1/C(O)=C1/C(=O)C(=O)N(Cc2cccnc2)C1c1ccncc1 (stereo unspecified) returned MazEF act 0, Mtb hypoxia inh 3, PrPC TRFRET 34*, 3CLpro inhibitor 4, PrP UTR inh -7, DUSP3 inh 27, PrPC TRFRET cf 54* and LD9 tox -3.
For C#CCCOC(=O)N1C2=NC(C(=O)OC)=C(C(=O)OC)C3Nc4ccccc4[C@]23CC1C(=O)OC (stereo partly specified) the results were Mtb hypoxia inh 2.
`CC1(Cc2ccc(OC(F)(F)F)cc2)C(=O)Nc2ccc(S(=O)(=O)NC3CCCCC3)cc21` (stereo unspecified) gave PrPC TRFRET 36*, PrPC TRFRET cf 30* and LD9 tox 11*.
`Cc1ccoc1C(=O)Nc1ccc2ccccc2c1` gave MazEF act -19, PrPC TRFRET -29, 3CLpro inhibitor -3, PrP UTR inh 10 and DUSP3 inh 34.
`CCc1ccc(C(=O)NNc2cc(Cl)ccc2Cl)cc1` gave MazEF act 5, Mtb hypoxia inh 1, PrPC TRFRET 28*, 3CLpro inhibitor 0, PrP UTR inh -19, DUSP3 inh 25, PrPC TRFRET cf 25* and LD9 tox 5.
For COc1ccc(OC)c(C2C(C(N)=O)=C(C)Nc3nc(-c4cccc(Cl)c4)nn32)c1 (stereo unspecified) the results were MazEF act 6, Mtb hypoxia inh 7, PrPC TRFRET 42*, 3CLpro inhibitor 2, PrP UTR inh -23, DUSP3 inh 3, PrPC TRFRET cf 34* and LD9 tox 0.
Cc1csc(NC(=O)c2nc3nccc(C)n3n2)n1 was read as MazEF act -5, Mtb hypoxia inh 4, PrPC TRFRET -1, 3CLpro inhibitor -1, PrP UTR inh -35 and DUSP3 inh 21.
`CCCCC(=O)NC(c1ccc(Cl)cc1)c1ccc2cccnc2c1O` (stereo unspecified) gave MazEF act -4, PrPC TRFRET 29*, 3CLpro inhibitor -2, PrP UTR inh 28, PrPC TRFRET cf 18 and LD9 tox 11*.
For CCN(C(=O)COC(=O)c1cccc2ccccc12)c1c(N)n(Cc2ccccc2)c(=O)[nH]c1=O the results were MazEF act -1, Mtb hypoxia inh -6, PrPC TRFRET 7 and PrP UTR inh 9.
Screening O=C(Cn1nnc2ccccc21)NN=Cc1cccs1 returned Mtb hypoxia inh 12.
Screening Cc1ccc(C(=O)Nc2ccc3cn[nH]c3c2)cc1S(=O)(=O)N1CCCCC1 returned MazEF act -4, PrPC TRFRET 26*, 3CLpro inhibitor 1, PrP UTR inh -51, DUSP3 inh 6, PrPC TRFRET cf 18 and LD9 tox 0.
`O=C1C(=C(c2ccccc2)N2CCOCC2)Cc2ccccc21` gave MazEF act 5, PrPC TRFRET 33*, PrPC TRFRET cf 4 and LD9 tox 98*.
`CCOC(=O)N1CCN(C(=O)COc2ccc3ccccc3c2Br)CC1` gave MazEF act -1, Mtb hypoxia inh 5, PrPC TRFRET 50*, 3CLpro inhibitor 0, PrP UTR inh -2, DUSP3 inh 7, PrPC TRFRET cf 79* and LD9 tox -2.
Screening COCCNC(=O)CSc1cc(-c2ccccc2)c2ccc(OC)cc2n1 returned MazEF act -9, Mtb hypoxia inh -1, PrPC TRFRET 33*, 3CLpro inhibitor 10, PrP UTR inh 7, DUSP3 inh 22, PrPC TRFRET cf 37* and LD9 tox -6.
For C#Cc1ccc(C2C=C(C(=O)N3CCOCC3)OC(OCc3ccc(CO)cc3)C2)cc1 (stereo unspecified) the results were Mtb hypoxia inh 14.
Screening C=CCCC(=O)N1CCC(n2nccc2NC(=O)CCCc2ccccc2)CC1 returned MazEF act -1, Mtb hypoxia inh 4, PrPC TRFRET 0, 3CLpro inhibitor 3, PrP UTR inh -12 and DUSP3 inh -9.
CCC(=NNC(=O)COc1ccccc1OC)C(CC)=NNC(=O)COc1ccccc1OC was read as Mtb hypoxia inh 3.
Screening COc1ccc(Cl)cc1C(=O)Nc1cccc(-c2ccc3nncn3n2)c1 returned MazEF act -61, Mtb hypoxia inh 9, PrPC TRFRET 83*, 3CLpro inhibitor 2, PrP UTR inh -2, DUSP3 inh -7, PrPC TRFRET cf 88* and LD9 tox 3.
Screening Cc1ccccc1C=NNC(=O)c1ccc(Cn2cccn2)o1 returned Mtb hypoxia inh 3.

Source: PubChem
